Screens deposited in PubChem BioAssay by National Center for Advancing Translational Sciences (NCATS).
D1 PAM: Potentiators of Human D1 Dopamine Receptor: qHTS | AID 504651, 2011 | 360,000 compounds, 0.036% hits | potentiation, % at 10 µM | HEK293 TREx D1 cells, calcium flux, dopamine EC20 potentiation; in the data active = potentiation above about 30%; note: 0% is about no effect
Target sequence (P21728 whole entry, looked up): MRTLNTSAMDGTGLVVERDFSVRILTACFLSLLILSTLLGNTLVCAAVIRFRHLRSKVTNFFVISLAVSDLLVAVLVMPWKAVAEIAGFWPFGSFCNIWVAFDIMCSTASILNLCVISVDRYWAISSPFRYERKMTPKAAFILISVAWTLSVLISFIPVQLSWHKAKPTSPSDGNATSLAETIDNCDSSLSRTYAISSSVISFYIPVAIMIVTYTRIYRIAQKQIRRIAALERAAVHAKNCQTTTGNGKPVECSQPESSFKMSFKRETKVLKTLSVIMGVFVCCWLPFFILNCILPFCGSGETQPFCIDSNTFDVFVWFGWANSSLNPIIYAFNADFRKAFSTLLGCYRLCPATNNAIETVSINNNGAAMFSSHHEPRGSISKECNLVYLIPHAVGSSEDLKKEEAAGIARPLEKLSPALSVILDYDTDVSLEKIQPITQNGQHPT
D1 agonist: Allosteric Agonists of the Human D1 Dopamine Receptor: qHTS. activation, % at 2 µM. AID 504660, 2011. D(1A) dopamine receptor (Homo sapiens), P21728. 360,000 compounds, 1% hits. HEK293 T-REx D1 cells, calcium flux, agonist mode; in the data active = activation above about 30%; note: 0% is about no effect
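Agonism was scored from calcium flux recorded over 180 s (1 read/s) after pintool compound addition, following a 10-cycle baseline. Cells were inducible force-coupled HEK293 TREx D1, plated overnight at 30 C and loaded with no-wash calcium dye.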
DRD3 antagonist: qHTS of D3 Dopamine Receptor Antagonist: qHTS; D3R cells, DiscoveRx beta-arrestin luminescence, antagonist mode; hits give low values; max response, negative = inhibition, %; D(3) dopamine receptor (Homo sapiens), P35462; AID 652054, 2013; 360,000 compounds, 2.5% hits; in the data active = max response below about -50%; inconclusive = no clear call, values can overlap the other calls; note: % is set by controls: 0 for no effect and ±100 for the full control effect
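Cells expressing the human receptor were seeded at 1500 cells/well, incubated overnight at 37 degrees C in 5% CO2, then exposed to library compounds with dopamine controls for 90 minutes at 37 degrees C before luminescent detection.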
D1 antag: Antagonist of Human D 1 Dopamine Receptor: qHTS. D(1A) dopamine receptor (Homo sapiens), P21728. 360,000 compounds, 3.2% hits. activity change, negative = inhibition, % at 10 µM. HEK293 TREx D1 cells, calcium flux, dopamine EC80; hits give low values; in the data active = activity change below about -30%; note: % is set by controls: 0 for no effect and ±100 for the full control effect
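Cells carrying a force-coupled, tetracycline-inducible human D1 receptor report calcium flux. Each well gets a 10 s baseline, compound with 180 s monitoring, then an EC80 dopamine stimulus with a second 180 s kinetic read.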
D3 ag: qHTS of D3 Dopamine Receptor Agonist: qHTS | D3R DiscoveRx beta-arrestin cells, luminescence, 90 min | D(3) dopamine receptor (Homo sapiens), P35462 | max activation, % | 410,000 compounds, 0.58% hits; in the data active = max activation above about 30%; note: 0% is about no effect
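Cells at 1500/well, incubated overnight, then treated with pinned compounds (dopamine as control) for 90 min at 37 degrees C. DiscoveRx reagent added for 30 - 60 minutes at room temperature; luminescence read.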
* hit, by the source's call; u = inconclusive; x = not tested or not shown; ! = not active in a repeat. Rows were chosen to be rich in hits. Some 6.1% of all compounds tested hit in one or more screens of this group.

SMILES	D1 PAM	D1 agonist	DRD3 antagonist	D1 antag	D3 ag
O=C(NCC1COc2ccccc2O1)c1ccc(F)c(S(=O)(=O)N2CCOCC2)c1 (configuration not stated)	-1.3	7.9	6.0	-10.5	-10.2
CC(C)c1ccc(-c2noc(SCC(=O)N(C)c3ccc(F)cc3)n2)cc1	-3.6	49.9*	x	-16.3	3.9
COc1ccc(OC)c(NC(=O)Cn2c(=O)c3cccn3c3ccccc32)c1	-5.3	10.0	x	-12.4	7.3
CCOc1ccc(Nc2oc(-c3ccc(COc4ccc(C)cc4)o3)nc2C#N)cc1	-0.9	-2.1	x	1.3	5.9
Cc1ccccc1CN1C(=O)c2ccccc2S(=O)(=O)c2ccc(C(=O)OCC3CCCO3)cc21 (configuration not stated)	-5.3	3.2	x	-5.0	0.8
COc1ccc(Nc2cc(C(=O)NC3CCCC3)c3ccccc3n2)cc1	4.3	-0.5	x	-9.4	4.1
O=C(C1CCN(S(=O)(=O)c2cccc3cccnc23)CC1)N1CCCC1	-6.5	1.3	-78.5*	-1.5	-12.7
Cc1ccc(S(=O)(=O)N2CCN(CC(=O)N/N=C\c3ccc(Cl)c([N+](=O)[O-])c3)CC2)cc1	-2.2	2.8	-19.9	-3.2	2.5
CCC(C)c1ccccc1OCC(=O)Nc1ccc(S(=O)(=O)Nc2cc(C)on2)cc1 (configuration not stated)	1.9	-0.4	x	-0.3	8.1
COc1ccc(S(=O)(=O)NCCS(=O)(=O)N2CCN(c3ccccc3F)CC2)cc1	-1.0	7.6	x	-38.4*	-10.9
CS(=O)(=O)c1ccc(Sc2nc3ccccc3s2)c([N+](=O)[O-])c1	-11.8	0.7	-14.7	-6.3	-1.3
Cc1cc2c(cc1S(=O)(=O)CCC(=O)N1CCCC(C)C1)OCC(=O)N2 (configuration not stated)	-2.4	4.4	x	-4.0	4.4
COc1ccc(/C=N/N=C2\CC3CCC2(C)C3(C)C)cc1O (configuration not stated)	-1.2	2.7	11.9	5.6	1.4
Cc1[nH]c(C)c(S(=O)(=O)Nc2ccccc2Cl)c1C(=O)N1CCCC1	-2.9	3.6	-5.8	19.3	2.4
COCCn1c(CCC(=O)Nc2ccc(C)c(Cl)c2)nc2cccnc21	3.0	-1.5	x	-0.2	-10.5
C#CCOCCOCCOCCNc1nc(N2CCN(C(=O)CCCCCCCCCCNC(=O)[C@H](CCCCN)n3cc(C)nn3)CC2)nc(N2CCN(C(=O)CCCCCCCCCCNC(=O)[C@@H]([C@H](C)O)n3cc(C)nn3)CC2)n1	-1.9	33.8*	21.9	21.0	0.1
Cc1ccc(C)c(S(=O)(=O)Nc2ccc(C(=O)NCCCN3CCOCC3)cc2)c1	4.5	1.5	-14.5	10.9	-7.3
Cc1nn(CCCC(=O)NCCc2ccc(Cl)cc2)c(=O)c2nn(-c3ccccc3)c(C)c12	-3.4	-0.7	12.3	-32.8*!	-0.9
Oc1ccccc1Nc1nc2ccccc2n2nnnc12	-2.2	41.6*	x	-19.3	2.4
CCOc1ccc(CCNC(=O)c2ccc3c(c2)c(C)c(C)n3C)cc1	1.4	1.0	x	8.2	5.6
Cc1ccc(-c2[nH]c3cc(C(=O)NCCCn4ccnc4)ccc3c(=O)c2O)cc1	-8.5	5.4	-63.9*	-57.5*	6.6
Cc1ccccc1NC1(C#N)C(=O)Nc2ccccc21 (configuration not stated)	-11.2	0.1	-8.9	-22.2	-2.9
Cc1ccc(Cl)cc1NC(=O)CCS(=O)(=O)c1ccc2c(c1)n(C)c(=O)c(=O)n2C	0.2	1.6	15.4	-34.9*	1.4
O=C(c1ccc2c(c1)OCCO2)N(Cc1cccnc1)c1nc2ccc(F)cc2s1	-1.1	3.0	x	-9.0	1.4
COc1cccc(C(C)(O)c2nc(/C=C/c3ccccc3)cs2)c1 (configuration not stated)	x	x	-60.6*	x	-13.5
SMILES	D1 PAM	D1 agonist	DRD3 antagonist	D1 antag	D3 ag
CCOc1ccccc1-c1nnc(SCc2ccc(Cl)cc2)o1	3.9	61.5*	x	-29.4	4.6
O=[N+]([O-])c1ccc(N/N=C2\CC3CC=CC23)c([N+](=O)[O-])c1 (configuration not stated)	-1.8	2.0	12.4	-3.9	7.2
CCCN(Cc1cccs1)C(=O)Nc1cc(C)cc(C)c1	-4.5	10.1	x	-29.4	-5.9
COc1ccc(-c2nonc2NC(=O)c2ccco2)cc1OC	2.8	1.0	7.9	-36.9*	-1.7
Cc1cc(Br)ccc1NC(=O)c1cn(C2CCCC2)c(=O)c2c1c1ccccc1n2C	0.8	-0.2	x	3.5	9.4
CCN(CC)CCCNC(=O)CSc1nc(-c2ccc(OC)cc2)cc(C(F)(F)F)n1	-5.5	2.5	x	-7.7	-21.1
CC(C)OCCCNC(=O)C(NS(=O)(=O)c1ccc2c(c1)c(=O)n(C)c(=O)n2C)c1ccccc1 (configuration not stated)	-1.1	-0.4	x	-43.9*	x
O=C(CCc1ccccc1)Nc1ccnn1C1CCN(C/C=C/c2ccccc2)CC1	-7.8	10.9	u	-8.3	-16.2
CC1CCN(C(=O)N2c3ccccc3Sc3ccccc32)CC1	2.6	3.1	12.0	21.6	8.0
O=C(CSc1nc2ccccc2n1CC(=O)N1CCOCC1)N1CCCC1	-0.5	-0.5	7.5	-32.0*	4.5
COc1ccc(CN2CCC(CO)(CCOc3ccccc3)CC2)c(OC)c1C	-4.7	66.4*	7.6	-30.7*	-6.3
C=C1C(=O)[C@]23C[C@H]1CC[C@H]2[C@]1(C)[C@@H](OC(C)=O)CC[C@@](C)(C(=O)OC)[C@H]1C[C@@H]3OC(C)=O	x	x	-107.3*	x	-6.5
O=C(O)C1CCN(c2ccc(S(=O)(=O)N3CCOCC3)cc2[N+](=O)[O-])CC1	-4.2	4.3	-14.2	-23.8	-1.8
Cc1ccc(S(=O)(=O)N2CCN(C(=O)c3ccco3)CC2)cc1C	-7.5	1.2	26.0	-12.1	3.8
CN(C)c1ccc(/C=C/C(=O)c2ccc3c(c2)OCO3)cc1	-0.9	455.1*	-16.7	4.5	3.8
Cc1c2cnn(CC(=O)NC(C)C)c(=O)c2c(C)n1Cc1ccccc1Cl	-2.0	1.5	x	-31.5*	-4.7
CC(C)N1CCc2c(sc(NC(=O)c3ccc(S(=O)(=O)N4CCOCC4)cc3)c2C(N)=O)C1	-4.1	1.9	1.3	-3.8	-5.1
COc1ccccc1C1CCN(Cc2ccccc2)CC1	-22.2	-0.9	-116.2*	-46.1*	-24.0
Cc1[nH]c(C)c(S(=O)(=O)Nc2cccc(Cl)c2C)c1C(=O)N1CCCCC1	-5.2	1.3	-51.2*	-4.4	-4.6
CN(CC(=O)Nc1ccccc1Cl)C(=O)Cn1cc(C(F)(F)F)ccc1=O	0.1	-1.6	23.7	-32.5*	-4.7
Cn1c(CCN2CCN(c3ccccn3)CC2)nc2cc(NS(=O)(=O)c3ccc(Cl)cc3)ccc21	-13.6	-0.2	-69.5*	-11.8	-10.0
